A short description of experiment [1]: HepG2 liver cancer cell viability effects, profiling panel, resazurin fluorescence, 24 h, PK04 Diversity Set (AID 1172). The settings on record: higher = more signal. (In general: The colour change of resazurin is a common sign of viable cells or microbes.)
Experiment [2] can be described thus: basal S. cerevisiae growth modulation, no modifier, primary screen, OD600, strain BY4716, 24 h, basal condition (AID 1173). The conditions noted are these: OD600, 24 h, higher = more signal, called active from +8 up or from −8 down.
Experiment [3] in a line: MM1S myeloma cell viability, profiling panel, resazurin fluorescence, basal, 24 h, PK04 Diversity Set (AID 1174). The conditions noted are these: higher = more signal, called active from +8 up or from −8 down.
Experiment [4] deals with Dihydroorotate dehydrogenase (quinone), mitochondrial (Plasmodium falciparum (isolate 3D7)) (UniProt Q08210). Nature of the experiment: PfDHODH enzyme inhibitors, primary screen, biochemical, C-terminal His tag, absorbance 600 nm (AID 1175).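 Also: recombinant parasite enzyme with a five histidine tag at its C terminus.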 The settings on record: DCIP absorbance 600 nm, higher = more signal, called active from +8 up or from −8 down.
The nature of experiment [5]: P. aeruginosa biofilm formation inhibitors, primary screen, strain PAO1, LB-PBS medium, absorbance 600 nm (AID 1176). The conditions noted are these: P. aeruginosa PAO1 growth/biofilm, A600, 12 h; higher = more signal.
A short description of experiment [6]: S. cerevisiae RM11-1a growth modifiers, primary screen, strain RM11-1a, OD600, basal, 24 h (AID 1177).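 Also: cultures grown under basal conditions with no added stressor.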 The conditions noted are these: OD600, 24 h, higher = more signal, called active from +8 up or from −8 down.
Experiment [7] can be described thus: E. coli acrAB mutant growth effects, primary screen, E. coli filamentation inducers, strain DRC39, OD650, 24 h (AID 1178).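 Also: growth measured as culture turbidity by optical density at 650 nm.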 The conditions noted are these: higher = more signal, called active from +8 up or from −8 down.
Experiment [8] can be described thus: E. coli acrAB mutant growth effects, primary screen, E. coli filamentation inducers, strain DRC39, OD650, 48 h (AID 1179).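 Also: screen aims at cell division blockers that make cells filament.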 The conditions noted are these: E. coli DRC39 delta-acrAB growth, higher = more signal, called active from +8 up or from −8 down.
Experiment [9] is described as follows: RPMI8226 myeloma cell viability, profiling panel, resazurin fluorescence, basal, 24 h, PK04 Diversity Set (AID 1180).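 Also: RPMI8826 multiple myeloma cell line at 5000 cells per well.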 The conditions noted are these: higher = more signal.
Experiment [10] addresses E3 ubiquitin-protein ligase XIAP (Homo sapiens) (UniProt P98170). Nature of the experiment: XIAP binders, primary screen, biophysical, small-molecule microarray, fluorescence 635 nm (AID 1181).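 Also: score merges 667 nm emission and signal to noise over triplicate slides.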 The settings on record: small-molecule microarray binding, higher = more signal.
Experiment [11] concerns XIP peptide (Xip251-270) binding. Nature of the experiment: small-molecule binders of XIP peptide, primary screen, biochemical, small-molecule microarray, fluorescence 635/667 nm, 0.1 µg/mL protein (AID 1182). The settings on record: fluorescent protein binding, 635 nm, higher = more signal, called active from +8 up or from −8 down.
For the next experiment, the system named is XIP peptide (Xip251-270). Nature of the experiment: small-molecule binders of XIP peptide, primary screen, biochemical, small-molecule microarray, fluorescence 635/667 nm, 0.5 µg/mL protein (AID 1183). The settings on record: small-molecule microarray binding, fluorescence 635 nm; higher = more signal.
Experiment [12] is described as follows: Plasmodium falciparum growth inhibition, primary screen, strain 3D7, DAPI fluorescence, 100 nL (AID 1184).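 Also: parasites grown inside human red blood cells in medium with human serum.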 The conditions noted are these: P. falciparum 3D7 growth, 3 d, higher = more signal.
In experiment [13] the target is Homeobox protein Hox-A13 (Mus musculus) (UniProt Q62424). Nature of the experiment: inhibitors of HoxA13-DNA binding, primary screen, biochemical, fluorescence polarization, labeled oligonucleotide (AID 1185). The conditions noted are these: 15 min, higher = more signal, called active from +8 up or from −8 down. On the technique in general: Polarisation of emitted light reports the rotation of a fluorescent probe.

Experiment [14] can be described thus: inhibitors of hydroxyurea-induced Chk1 phosphorylation, primary screen, imaging, HeLa, phospho-Chk1 antibody, percent positive cells (AID 1186). The conditions noted are these: hydroxyurea-induced phospho-Chk1 immunofluorescence imaging, higher = more signal.
Experiment [15] can be described thus: inhibitors of hydroxyurea-induced Chk1 phosphorylation, primary screen, imaging, HeLa, phospho-Chk1 nuclear intensity (AID 1187). The conditions noted are these: hydroxyurea-induced phospho-Chk1 immunofluorescence imaging, higher = more signal.

Active and inactive are the calls of the source. Unless noted, no rule for the calls is given here.

Sequence of Dihydroorotate dehydrogenase (quinone), mitochondrial (Plasmodium falciparum (isolate 3D7)) (Q08210 whole entry, looked up): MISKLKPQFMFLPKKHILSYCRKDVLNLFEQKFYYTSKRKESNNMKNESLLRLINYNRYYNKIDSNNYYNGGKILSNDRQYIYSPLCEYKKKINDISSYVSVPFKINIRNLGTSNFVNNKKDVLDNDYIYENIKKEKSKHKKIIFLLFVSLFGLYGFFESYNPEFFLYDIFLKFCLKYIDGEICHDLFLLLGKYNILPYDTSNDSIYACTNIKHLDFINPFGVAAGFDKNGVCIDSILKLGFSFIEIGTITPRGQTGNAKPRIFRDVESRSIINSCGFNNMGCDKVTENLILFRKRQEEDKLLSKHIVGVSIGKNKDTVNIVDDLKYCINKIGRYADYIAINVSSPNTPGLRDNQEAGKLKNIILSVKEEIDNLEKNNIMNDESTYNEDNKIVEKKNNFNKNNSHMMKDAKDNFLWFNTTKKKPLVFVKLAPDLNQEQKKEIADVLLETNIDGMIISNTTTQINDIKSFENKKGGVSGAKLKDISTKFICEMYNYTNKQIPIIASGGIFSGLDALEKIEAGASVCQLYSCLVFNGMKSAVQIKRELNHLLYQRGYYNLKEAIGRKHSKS
Sequence of E3 ubiquitin-protein ligase XIAP (Homo sapiens) (P98170 whole entry, looked up): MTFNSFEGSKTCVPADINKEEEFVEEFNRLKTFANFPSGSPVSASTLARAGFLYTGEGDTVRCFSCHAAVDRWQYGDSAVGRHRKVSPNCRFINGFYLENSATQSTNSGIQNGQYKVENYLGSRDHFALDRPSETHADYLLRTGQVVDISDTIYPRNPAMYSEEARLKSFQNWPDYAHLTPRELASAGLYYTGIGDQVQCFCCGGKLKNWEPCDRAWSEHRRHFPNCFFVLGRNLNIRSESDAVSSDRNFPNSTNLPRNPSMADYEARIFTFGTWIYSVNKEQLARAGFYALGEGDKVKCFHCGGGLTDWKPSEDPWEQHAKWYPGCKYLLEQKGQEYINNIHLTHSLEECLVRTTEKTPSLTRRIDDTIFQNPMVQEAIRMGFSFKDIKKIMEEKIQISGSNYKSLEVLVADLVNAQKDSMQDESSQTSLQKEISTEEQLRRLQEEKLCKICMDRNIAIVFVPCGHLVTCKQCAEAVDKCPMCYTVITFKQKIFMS
Sequence of Homeobox protein Hox-A13 (Mus musculus) (Q62424 whole entry, looked up): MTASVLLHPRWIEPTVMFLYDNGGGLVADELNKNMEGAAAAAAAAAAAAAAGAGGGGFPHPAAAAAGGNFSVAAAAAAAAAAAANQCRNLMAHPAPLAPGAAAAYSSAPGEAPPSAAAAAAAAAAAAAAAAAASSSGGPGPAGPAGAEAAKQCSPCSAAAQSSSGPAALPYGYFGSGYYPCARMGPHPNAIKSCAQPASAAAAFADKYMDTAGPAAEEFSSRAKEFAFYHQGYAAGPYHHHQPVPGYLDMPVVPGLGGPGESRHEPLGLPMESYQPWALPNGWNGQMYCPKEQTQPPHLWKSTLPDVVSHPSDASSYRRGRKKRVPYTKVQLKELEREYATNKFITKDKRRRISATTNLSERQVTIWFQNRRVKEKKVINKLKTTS

With `COC(=O)c1ccc(OC)c(/C=C\CC(CCc2ccccc2)OC(=O)c2ccncc2)c1` (stereo not given), the z-score was 0.263 in experiment [1]; 0.0069 (inactive) in experiment [2]; 0.472 (inactive) in experiment [3]; 0.0619 (inactive) in experiment [5]; -0.0204 (inactive) in [6]; 0.0514 (inactive) in [7]. In addition, the z-score in [8] is -0.379 (inactive); in experiment [9], 1.24; in [12], -0.687; in experiment [13], -2.52 (inactive); in [14] it was 0.0946 (inactive); in [15], 0.459 (inactive). The composite z-score was -3.1 (inactive) in experiment [4], 2.62 in experiment [10], -0.661 (inactive) in experiment [11] and -0.329 with XIP peptide (Xip251-270).
`CC(C)NC(=O)[C@@]1(Cc2ccccc2I)c2ccccc2C(=O)N(Cc2ccccc2C(F)(F)F)[C@H]1c1ccc(CO)cc1`: the z-score in experiment [1] was 0.406; in [2], 0.835 (inactive); in experiment [3] it was 1.09 (inactive); in experiment [5], 0.82 (inactive); in [6], -0.272 (inactive); in experiment [7] it was 0.52 (inactive). In addition, the z-score in [8] was -0.319 (inactive); in experiment [9] it was 0.508; in experiment [12], -1.09; in [13] it was -3.19 (inactive); in [14] it was -0.195 (inactive); in [15], 0.0078 (inactive). Moreover, the composite z-score in experiment [4] is -0.327 (inactive); in experiment [10], -0.206; in experiment [11], 0.52 (inactive); with XIP peptide (Xip251-270), 0.815.
Regarding `C[N+](C)(C)CCCCNC(=O)[C@H]1C[C@H]2C(=O)NCC(=O)N2[C@H]1c1ccc(O)cc1`, the z-score in experiment [1] is -0.103; in experiment [2] it was 0.105 (inactive); in experiment [3] it was -0.511 (inactive); in experiment [5], 0.28 (inactive); in [6], -0.279 (inactive); in [7] it was 0.703 (inactive). The z-score is 1.35 (inactive) in experiment [8]; -0.253 in [9]; 0.258 in experiment [12]; -0.735 (inactive) in experiment [13]; -1.02 (inactive) in experiment [14]; -0.701 (inactive) in experiment [15]. The composite z-score was -29.2 (active) in experiment [4], -0.17 in experiment [10], 0.696 (inactive) in experiment [11] and 0.922 with XIP peptide (Xip251-270).
Turning to `Cc1ccc(-c2cccc(=O)o2)cc1`, the z-score is -0.789 in [1]; -2.2 (inactive) in [2]; 0.123 (inactive) in experiment [3]; -0.128 (inactive) in [5]; -0.333 (inactive) in experiment [6]; -0.418 (inactive) in experiment [7]. Moreover, the z-score in experiment [8] is -0.292 (inactive); in [9], -0.442; in experiment [12], 0.842; in experiment [13], -1.28 (inactive); in experiment [14], 0.45 (inactive); in experiment [15] it was -0.203 (inactive). Moreover, the composite z-score in [4] was -0.919 (inactive); in experiment [10], -0.0143; in experiment [11], -0.0449 (inactive); in the experiment with XIP peptide (Xip251-270), -0.776.
Consider `[N-]=[N+]=NCc1ccccc1[C@H]1OC(c2ccc(OCCCO)cc2)=N[C@@]1(Cc1ccccc1)C(N)=O`, for which the z-score in experiment [1] was 1.16; in [2], -3.32 (inactive); in experiment [3], -0.0284 (inactive); in experiment [5], -0.195 (inactive); in [6] it was 1.01 (inactive); in experiment [7], 0.961 (inactive). Further, the z-score in experiment [8] was 0.195 (inactive); in [9] it was -0.373; in experiment [12], -0.676; in [13], -3.61 (inactive); in experiment [14] it was -0.441 (inactive); in experiment [15] it was -0.189 (inactive). The composite z-score is -0.174 (inactive) in [4], -0.124 in [10], 1.78 (inactive) in experiment [11] and 0.852 in the experiment with XIP peptide (Xip251-270).
As to `C[N+](C)(C)CCCC[C@@H]1NC(=O)[C@H]2C[C@@H](C(=O)NCCCCCCN)[C@@H](c3cccc(OCCO)c3)N2C1=O`, the z-score in [1] was -2.69; in experiment [2] it was -0.707 (inactive); in [3], 0.45 (inactive); in experiment [5], 1.18 (inactive); in experiment [6], -0.0241 (inactive); in experiment [7], -0.678 (inactive). Moreover, the z-score is -1.35 (inactive) in [8]; 0.652 in [9]; -0.997 in experiment [12]; -2.38 (inactive) in experiment [13]; -0.699 (inactive) in [14]; -0.146 (inactive) in experiment [15]. Also, the composite z-score is -0.114 (inactive) in experiment [4], 0.194 in experiment [10], 1.25 (inactive) in experiment [11] and 0.527 in the experiment with XIP peptide (Xip251-270).
Take `C=C(COC)C(=O)CC[C@H](OC(=O)c1ccccc1-c1ccccc1C(=O)O)c1ccc(OCCO)cc1`: the z-score in experiment [1] is -0.381; in [2], 0.142 (inactive); in [3], -0.288 (inactive); in [5], 1.3 (inactive); in experiment [6], -0.386 (inactive); in experiment [7] it was -0.752 (inactive). The z-score is -0.561 (inactive) in experiment [8]; -0.7 in experiment [9]; -1.84 in experiment [12]; -5.78 (inactive) in experiment [13]; -0.33 (inactive) in [14]; -0.537 (inactive) in [15]. Besides, the composite z-score in experiment [4] was -0.575 (inactive); in [10] it was 0.0223; in [11] it was 0.0817 (inactive); with XIP peptide (Xip251-270), 0.264.
Regarding `CCOC(=O)C1=CCC(c2cccc(Cl)c2)O1` (stereo not given), the z-score in experiment [1] is 0.482; in [2], -4.22 (inactive); in experiment [3] it was 0.402 (inactive); in experiment [5], 0.601 (inactive); in experiment [6] it was -1.6 (inactive); in [7], 0.484 (inactive). Also, the z-score is -0.16 (inactive) in experiment [8]; -0.0798 in [9]; -1.25 in experiment [12]; -0.834 (inactive) in experiment [13]; 0.296 (inactive) in experiment [14]; -0.0984 (inactive) in experiment [15]. The composite z-score is -0.863 (inactive) in [4], 0.19 in experiment [10], 1.62 (inactive) in [11] and 0.183 with XIP peptide (Xip251-270).
As to `COC(=O)[C@@]1(Cc2ccc(F)cc2)[C@H]2c3cc(C(=O)N4CCCC4)n(Cc4ccccc4)c3C[C@H]2CN1C(=O)c1ccccc1`, the z-score in [1] was 0.155; in [2], 1.38 (inactive); in [3], -0.874 (inactive); in experiment [5], -0.526 (inactive); in experiment [6], 0.669 (inactive); in [7], 0.392 (inactive). Also, the z-score in experiment [8] was -0.406 (inactive); in [9] it was -0.922; in [12] it was -0.443; in experiment [13] it was -3.98 (inactive); in [14] it was -0.0167 (inactive); in [15], 0.0304 (inactive). Further, the composite z-score in [4] was 0.335 (inactive); in experiment [10], -0.146; in experiment [11] it was 0.0584 (inactive); with XIP peptide (Xip251-270), 0.703.
Take `O=C1C2C=CC(C(O)c3ccccn3)N(Nc3ccccc3)C2C(=O)N1c1ccccc1` (stereo not given): the z-score in [1] was 0.458; in experiment [2] it was -1.07 (inactive); in experiment [3], -0.702 (inactive); in experiment [5], 0.35 (inactive); in experiment [6] it was 0.565 (inactive); in [7] it was -0.562 (inactive). In addition, the z-score in [8] was -0.225 (inactive); in experiment [9], 0.16; in experiment [12], -0.244; in experiment [13], -1.65 (inactive); in [14], -0.849 (inactive); in experiment [15], -0.791 (inactive). The composite z-score is 1.06 (inactive) in experiment [4], 0.109 in experiment [10], 0.099 (inactive) in [11] and 0.116 in the experiment on XIP peptide (Xip251-270).

The record behind these values is PubChem BioAssay.
